# Compound activity: PubChem BioAssay, National Center for Advancing Translational Sciences (NCATS)
# Only some compounds are listed: those with a hit (about 1.3% of all), similar ones and a draw of the others.
# p53 reactivation: restores transcriptional activity of mutant p53 | H1299 p53-A138V BP100-luciferase reporter, luminescence, 24 h | Potency, µM (highest dose often 92.2 µM), for inactives: at the highest dose activity change, positive = activation, usual class: activators | hit rate 0.063% among 320,000 | AID 504706; further: potency means the concentration at half of the fitted maximal effect; % of control where 0% means no effect; nearly all actives have a fitted effect of over 45% in size
#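 H1299 (p53-null), stable ts p53-A138V + BP100-Luc; 1000 cells/well, Opti-MEM/10% FBS; cpd 4 pt, 1:5; 24 h, 37 deg C, 5% CO2; detection reagent 10 min RT; luminescence.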
# BRCA1 expr up: activators of BRCA1 expression; MCF7-BRCA1-FFLuc reporter, luminescence, 48 h; response scale: scaled: vehicle 0%, 10 µM genistein 100%; Potency, µM (series often up to 46.1 µM), without a hit: at the highest dose activation, hits mostly activators; hit rate 1.1% among 380,000; AID 624202; further: potency means the concentration at half of the fitted maximal effect; nearly all actives have a fitted effect of over 80% in size
#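 Luminescence from a BRCA1-driven firefly luciferase in MCF7 cells was read after 48 h compound exposure at 37 C. Data normalized against DMSO and a 10microM genistein activation control, then curve-fitted across the titration.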
# Mito fusion yeast: blocks mitochondrial division or promotes mitochondrial fusion; S. cerevisiae fusion-defective mutant growth rescue, CellTiterGlo 48 h; Potency, µM (top dose mostly 46.1 µM), for inactives: top-dose growth rescue (activation), actives largely listed as activators; hit rate 0.23% among 320,000; AID 485298; further: potency means the concentration at half of the fitted maximal effect; % of control where 0% means no effect; nearly all actives have a fitted effect of over 45% in size
#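 Luminescent cell viability in 1536-well qHTS format served as the measure of rescued growth in ts fusion-mutant S. cerevisiae cultured on non-fermentable YPEG for 48 hours at 37C.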
# IL-2 act: IL-2 activation | IL-2 activation reporter assay, cell-based qHTS; stimulated with anti-CD3/CD4/CD28 beads; in transgenic mouse T cells | activation, % (series mostly up to about 46 µM) | hit rate 0.065% among 360,000 | AID 652025; in the data active means activation above about 50%; inconclusive means mostly about 30% to 49%; further: 0% is about no effect
#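 Unstimulated transgenic mouse T cells; 60-min compound exposure; bead-based TCR/CD4/CD28 stimulation; 18 h culture, 37 degrees C; dual fluorescence (EGFP, DsRed) plate cytometry.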
# TCR activator: activates T cell receptor signaling | primary human leukocytes, anti-CD3, IL-2 HTRF, 48 h | 330,000 tested, under 10 active | AID 504894 | Potency, µM (titrated, usually from 9.22 µM), for inactives: top-dose activation of IL-2 secretion, hits mostly activators; further: % of control where 0% means no effect
#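 1) Mix primary human leukocytes, a-CD3 beads and compound. 2) Incubate 48 hr. 3) Add HTRF IL-2 reagents (a-IL-2-K, a-IL-2-d2).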
# Active calls of the source: *; ? = inconclusive; . = no result shown; [ ] = dose if it differs, or a comment. Unless noted, the call rests on the fitted dose curve; in most records, active means well fitted curve in the direction sought with a large enough effect; inconclusive means small, poorly fitted or top-dose-only effect, or another doubt; inactive means no such curve, though single readings can be large; an effect the other way counts as inactive or inconclusive.
SMILES,p53 reactivation,BRCA1 expr up,Mito fusion yeast,IL-2 act,TCR activator
Cc1ccc(Sc2c(O)c3ccccc3n(C)c2=O)cc1,-6%,-11%,14µM*,0,1%[46.1 µM]
COc1ccc(-c2nc(C#N)c(NCc3ccco3)o2)cc1,1%,8.9µM*,-1%,-5,1%
COc1cccc(NC(=O)Nc2ccc3c(c2)OCO3)c1,?,2.8µM*,-2%,-2,-2%
CCCn1nc2cc(C(=O)NCCc3cccs3)ccc2c1OCC,2%,11µM*,5%,0,4%
O=C1C(=O)C(c2cc(O)c(O)c(O)c2)Oc2cc(O)cc(O)c21 (stereo not given),.,0%,.,.,.
O=[N+]([O-])c1ccc(-c2ccc(/C=N/O)o2)cc1,13%,8.9µM*,14%,-3,7%
CC(=O)Nc1ccc2nc(-c3ccc(Br)o3)[nH]c2c1,?,10µM*,-13%,0,1%[46.1 µM]
Cn1c(=NC(=O)C2CCCCC2)sc2cc([N+](=O)[O-])ccc21,1%,18%,-7%,2,.
COc1ccc(Nc2nc(-c3cccnc3)cs2)c(OC)c1,6%,11µM*,2%,0,.
CCN(C(=O)CSc1ncc(S(=O)(=O)c2ccc(C)c(Cl)c2)c(=O)[nH]1)c1cccc(C)c1,.,0%,.,.,.
CCN(CCC(=O)O)c1ccc(/C=C/c2ccnc3ccccc23)cc1,.,-20%,.,.,.
COc1cc(C(c2c(C)[nH][nH]c2=O)c2c(C)[nH][nH]c2=O)ccc1OCc1ccc([N+](=O)[O-])cc1,?,3.2µM*,0%,-2,1%
CCCCSc1nc(N)c(C#N)c(-c2cccs2)c1C#N,0%,-59%,4µM*,-2,-8%
Cc1ccc(-c2nc(NCc3ccco3)n(S(C)(=O)=O)n2)cc1,1%,69%,1%,-1,0%
C/C(=N\OC(=O)c1cccc(C)c1)c1sc(-c2ccccc2)nc1C,12%,?,-3%,-1,-3%
COc1ccc(C(=O)N=c2nc(-c3ccccc3)n(-c3ccccc3)s2)cc1,.,0%,.,.,.
N/C(=N\OC(=O)c1ccncc1)c1cccc([N+](=O)[O-])c1,-9%,7.9µM*,3%,-3,5%
Cn1cccc1/C=N/NC(=O)c1ccncc1,1%,1%,-4%,0,6%
Nc1ccc2nc3c(=O)n(C4CCCCC4)c(=O)[nH]c3nc2c1,12%,7.1µM*,19%,2,2%
COc1ccc(-c2cc(C3CC3)nc(N)c2C#N)cc1,8%,-41%,2%,-1,2%
O=S(=O)(c1ccc2c(c1)CCCC2)N1CCN(c2nc(-c3ccccc3)nc3ccccc23)CC1,.,0%,.,.,.
COc1cc(C(c2c(C)[nH][nH]c2=O)c2c(C)[nH][nH]c2=O)ccc1OC(=O)c1cccc([N+](=O)[O-])c1,8%,2%,-5%,0,3%
N#Cc1c(N2CCSCC2)nsc1-c1ccccc1Cl,?,11µM*,-20%,-3,9%
Oc1ccc(COCc2ccc(F)cc2)c2cccnc12,.,.,11%,.,.
O=C(CCc1nc(-c2ccccc2)c(-c2ccccc2)o1)OCc1ccc(Cl)cc1,-1%,-25%,-2%,-3,-13%
SMILES,p53 reactivation,BRCA1 expr up,Mito fusion yeast,IL-2 act,TCR activator
Cc1cccc(C(=O)Nc2nc3ccc(S(C)(=O)=O)cc3s2)c1,?,3.2µM*,-2%,0,5%
COc1cccc(Nc2ccccc2C(=O)O)c1,8%,?,12%,0,17%
Cc1c(C)c(C)c(/C=C/c2ccnc3ccccc23)c(C)c1C,.,-15%,.,.,.
CC(C)c1cc(C(=O)NC2CCCCC2)no1,?,8.9µM*,8%,1,-4%[46.1 µM]
Fc1ccc(-c2nnc(-c3ccc(F)cc3)o2)cc1,.,2.5µM*,0%,1,-1%
Cc1ccc(-n2ncc3c(NCc4cccnc4)ncnc32)cc1C,?,1µM*,20%,-3,-5%
CCOc1ccccc1-c1nc(-c2ccc(C)nc2OC)no1,?,7.1µM*,-3%,1,3%
COc1ccc(CNC(=O)CSCc2cnn(-c3ccccc3)c2-n2cccc2)cc1,-2%,-20%,6%,1,-7%
O=C(c1ccco1)n1nc(-c2ccccc2)nc1SCc1ccccc1,18%,2.8µM*,-1%,-2,1%
O=C(Nc1ccc(Cl)cc1)N1CCC(c2ccccc2)C1 (stereo not given),15%,?,-2%,-3,-3%
CCOc1ccc(OCCn2nnc3ccccc3c2=O)cc1,15%,1µM*,7%,-3,4%
CCCCCCCCOc1ccc(C(=O)O)cc1,3%,77%,13µM*,0,-1%
CC(C)(C)Nc1nc(Cl)nc(Nc2ccccc2)n1,?,11µM*,-1%,-1,3%
Cc1ccc(NC(=O)CSc2nccn2Cc2ccccc2)cc1C,?,8.9µM*,-4%,0,4%
S=c1[nH]nc(-c2cc3ccccc3o2)n1Cc1ccccc1,20%,45%,14µM*,0,0%[46.1 µM]
COc1ccc(/C=N/Nc2ccc([N+](=O)[O-])cc2)cc1Cn1cc([N+](=O)[O-])cn1,6%,-29%,-1%,-2,0%
COc1ccc(NC(=O)c2ccc(Br)o2)cc1,?,?,4%,1,0%
Cc1cc(S(=O)(=O)Nc2ccc3cn[nH]c3c2)c(C)cc1Cl,-2%,-41%,11µM*,0,-4%
COc1ccc(Cl)cc1NC(=S)NC(=O)c1ccc2c(c1)OCO2,.,-23%,.,-5,1%
CC(=O)Nc1ccc2nc(-c3cccs3)[nH]c2c1,?,6.3µM*,-3%,0,-6%
CN(c1ccc(C(=O)Nc2ccc3c(c2)OCCO3)cc1)S(C)(=O)=O,?,24%,-1%,-3,3%
C=CCN(C(=O)C1=NN(C2CCS(=O)(=O)C2)C(=O)CC1)c1nc(-c2ccc([N+](=O)[O-])cc2)cs1 (stereo not given),-3%,5µM*,-1%,0,.
CCc1nnc(NC(=O)c2ccc3c(c2)C(=O)N(C(C)(C)C)C3=O)s1,?,14µM*,0%,3,4%
c1ccc2c3c([nH]c2c1)CCCC3,.,2%,.,.,.
O=C(Nc1ccc(N2CCOCC2)cc1)C1CCN(C(=O)OCc2ccccc2)CC1,4%,2.8µM*,2%,2,6%
SMILES,p53 reactivation,BRCA1 expr up,Mito fusion yeast,IL-2 act,TCR activator
CC(C)C(=O)Nc1nc2ccc(S(C)(=O)=O)cc2s1,26%,11µM*,2%,-2,-9%
COc1cc(C)ccc1OCc1cc(C(=O)NCc2ccncc2)no1,?,7.9µM*,2%,-1,1%
CCN(N=O)c1ccc(/C=C2\C=Cc3ccccc32)cc1,.,15%,.,.,.
Cc1cc(NC(=O)c2ccc(NC(=O)C(C)Oc3ccccc3)cc2)no1 (stereo not given),5%,13µM*,-4%,0,0%[46.1 µM]
Cc1cc(C)n(CCN(C)C(=O)CCc2nnc(CCC3CCCCC3)o2)n1,14%,11µM*,3%,1,-6%
CCOc1ccc(NC(=O)CN2C(C(=O)OC)=C(c3ccccc3)c3cc(Cl)ccc3S2(=O)=O)cc1,.,11%,.,.,.
